Compound activity deposited in PubChem BioAssay by National Center for Advancing Translational Sciences (NCATS).
The full list was thinned out, with hits kept by preference.
ALOX12 inhib = inhibitors of human 12-lipoxygenase (ALOX12). purified 12-hLO, xylenol orange hydroperoxide absorbance. Potency, µM (doses to about 57.1 µM), inactives show at the top dose activity change, negative = inhibition, most hits filed as inhibitors. 0.12% of 150,000 active. AID 1452; also: nearly all actives have a fitted effect of over 55% in size
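Purified human 12hLO (150 nM), preincubated 15 min with compound, then 40 uM arachidonic acid for 30 min, room temperature, Hepes pH 7.0 with 0.01% Triton X-100. Hydroperoxide detected by ferrous iron/xylenol orange; 573/405 nm absorbance ratio gives reaction progress.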
15-hLO-2 inh = 15-hLO-2 (ALOX15B) enzyme inhibition; O15296; purified 15hLO-2, xylenol orange hydroperoxide absorbance; Potency, µM (series often up to 57.1 µM), for the others: top-dose activity change, negative = inhibition, most hits filed as inhibitors; 0.56% of 110,000 active; AID 881; also: nearly all actives have a fitted effect of over 60% in size
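Screening format was qHTS against 50 nM purified 15hLO-2 in Hepes pH 7.5 with detergent. Activity follows hydroperoxide formation from 45 uM arachidonic acid, measured as 573:405 nm absorbance ratio of the ferric-xylenol orange complex.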
Starred values were filed as active, the others as inactive; ? = inconclusive; · = no result shown; [ ] = dose if it differs, or a comment. Calls follow the shape of the dose curve; as a rule, active = well fitted curve in the direction sought with a large enough effect; inconclusive = small, poorly fitted or top-dose-only effect, or another doubt; inactive = no such curve, though single readings can be large; an effect the other way counts as inactive or inconclusive. % is scaled to controls: 0 for no effect and ±100 for the full control effect; potency is read from the fitted curve at half-maximal effect.

SMILES	ALOX12 inhib	15-hLO-2 inh
CC(=O)O[C@H]1CC[C@@]2(C)C(=CC[C@@H]3[C@@H]4CC[C@H](c5cc(C(F)(F)F)n(C(C)=O)n5)[C@]4(C)CC[C@@H]32)C1	5%[11.4 µM]	-6%[11.4 µM]
CCCCCCCCCCCCC[N+](C)(C)Cc1ccccc1	-4%	-12%
Cc1nn(-c2ccccc2)c2[nH]c(=O)c(CNc3ccc(N4CCOCC4)cc3)cc12	?	16µM*
COC(=O)c1ccccc1S(=O)(=O)N1CCc2nc(-c3ccc(OC)cc3C)c3c(c2C1)CO[C@@H](c1ccccc1)C3	-3%[11.4 µM]	·
O=C1NC(=S)S/C1=C/c1ccc(N2CCOCC2)o1	-28%	·
CCOC(=O)/C(=C\Nc1ccccc1C(F)(F)F)Sc1ncc(C(F)(F)F)cc1Cl	0%	4%
CCNC(=S)Nc1ccc(Cl)cc1Cl	0%	·
COC(=O)[C@@H](NC(=O)N1CCc2nc(COc3ccccc3)c3c(c2C1)CO[C@@H](C)C3)C(C)C	0%[11.4 µM]	·
O=S(=O)(O)c1ccc2c(N=Nc3cccc4ccccc34)c(O)c(S(=O)(=O)O)cc2c1	1%[11.4 µM]	3%[11.4 µM]
Cc1cc(C2(c3cc(C)c(O)cc3C)OS(=O)(=O)c3ccccc32)c(C)cc1O	-4%	-23%
S=C(Nc1ccc(Oc2ccccc2)cc1)NC1CCCC1	14µM*	·
S=C(NCCc1ccccc1)Nc1ccc(Cl)cc1Cl	?	25µM*
Cc1nn(-c2ccc(S(=O)(=O)O)cc2)c(O)c1N=Nc1ccc(-c2ccc(N=Nc3ccc4c(S(=O)(=O)O)cc(S(=O)(=O)O)c(N)c4c3O)c(O)c2)cc1O.[Cu].[Cu]	-21%[11.4 µM]	37%[11.4 µM]
CCCn1c(SCC(=O)N2N=C3/C(=C/c4ccc(OC)cc4)CCCC3C2c2ccc(OC)cc2)n[nH]c1=O (stereo not given)	-1%	·
O=C1S/C(=C\c2ccc(N3CCOCC3)o2)C(=O)N1Cc1ccc(F)cc1	-18%	5µM*
CCOCCOC(=O)C1=C(C)Nc2ccc(C)cc2S1	-16%	16µM*
O=C(NCCN1CCCC1)c1ccc(Cc2nc3ccccc3[nH]2)cc1	0%	·
CC(=O)NC(=S)Nc1ccc(NC(=O)c2cccs2)cc1	-1%	·
COc1ccc(OC)c(NC(=O)Nc2ccccc2C)c1	-1%	9%
O=C(OCC(=O)N1CCN(C(=O)c2ccco2)CC1)c1cc(-c2ccco2)nc2ccccc12	-19%	13µM*
CCOC(=O)Cc1csc(-n2sc3ccccc3c2=O)n1	4.5µM*	1.3µM*
Cc1cc(=O)c2c(O)c3c(O)cc(O)c4c5c(O)cc(O)c6c(O)c7c(=O)cc(C)c8c1c2c(c34)c(c65)c78	?	2.5µM*
COc1ccccc1-n1c(SCC(=O)Nc2ccc(C)cc2)nc(O)cc1=O	0.079µM*	-8%
CN(C)c1ccc(N=c2sc3ccccc3n2C)cc1	-6%	7.9µM*
CC1=CC(C#N)(C#N)C(C#N)(C#N)C(c2ccccc2)N1 (stereo not given)	-7%	-3%
SMILES	ALOX12 inhib	15-hLO-2 inh
CC1CCC(C(C)C)C2=C1C(C#N)(C#N)C(C#N)(C#N)C(c1ccccc1)N2 (stereo not given)	-28%	10µM*
Cc1cc(C(=O)Nc2sc3c(c2C#N)CCC(C)C3)cs1 (stereo not given)	-5%	-12%
COC/C=C/C1=CC2=CC(=O)C(C)(OC(=O)c3cnc4ccccc4n3)C(=O)C2=CN1Cc1ccc2c(c1)OCO2 (stereo not given)	-6%[11.4 µM]	·
Cc1cc(CCC(=O)O)c(C)cc1CCC(=O)O	0%	-1%
C=CC1=C(C)C2=NC1=CC1=NC(=CC3=NC(=CC4=NC(=C2)C(C)=C4CCC(=O)O)C(CCC(=O)O)=C3C)C(C=C)=C1C.[Zn]	?	13µM*
Cc1cc(C)cc(NC(=S)NCCSc2ccc(Cl)cc2)c1	-28%	·
CC1=CC(C)(C)Nc2ccc(OC(=O)CN3C(=O)c4ccccc4C3=O)cc21	0%	·
Cc1nc2sccn2c1P(c1c(C)nc2sccn12)c1c(C)nc2sccn12	?	25µM*
Cc1noc(C)c1-c1nccc(-n2ccnc2)n1	-1%	-2%
CCOc1ccc2c(c1)C(C)=CC(C)(C)N2	?	13µM*
CC(NC(=O)/C(C#N)=C/c1ccc(Cl)c([N+](=O)[O-])c1)c1ccccc1 (stereo not given)	-25%	·
S=C1NCCc2ccccc2C1c1ccccc1 (stereo not given)	28µM*	·
CN1C(=O)c2c(sc3c2CCCC3)NC1c1ccccc1O (stereo not given)	-17%	?
CCC(=O)/C=C1/Sc2ccccc2N1CC	-5%	·
CC1CN(c2c(F)c(N)c3c(=O)c(C(=O)O)cn(C4CC4)c3c2F)CC(C)N1 (stereo not given)	-1%[0.00818 µM]	9%[0.0915 µM]
Cc1cc(-c2csc(NC(=O)c3cc4ccccc4o3)n2)c(C)n1C	3%	·
COc1ccc(C(=O)N/N=C/c2cccc3cccnc23)cc1	2%	50%
CCOCCOC(=O)c1cccc(NC(=O)OCC)c1	1%	5%
COc1cc(/C=C2\SC(=Nc3ccccc3)N(CCc3c[nH]c4ccccc34)C2=O)ccc1OC(C)C(=O)O (stereo not given)	-2%	·
O=C(NC(=S)Nc1ccc(N2CCOCC2)c(Cl)c1)C(c1ccccc1)c1ccccc1	?	13µM*
CCCCCCCCCCCCCCC[C@@H](O)[C@H](CO)NC(C)=O	-6%	·
O=C1CCCC2=C1C(c1ccc3c(c1)OCO3)c1c([nH]n(-c3ccccc3)c1=O)N2 (stereo not given)	-13%	-30%
Cc1nc2cnc(N3CCOCC3)nc2n(C[C@H]2CCCO2)c1=O	·	-11%
O=C(O)CNC(=O)[C@@H](CS)Cc1ccccc1	-3%[25.6 µM]	2%[25.6 µM]
